Active and inactive are the calls of the source. The calls were made as follows: active = hit-call score of the fitted dose curve at least 0.9, where 1 is the maximum; inactive = score below 0.9.
Experiments:
[1] = ATG_M_32_CIS: Attagene CIS-FACTORIAL HepG2 Assay for M32 Transcription Factor (Internal Marker) (AID 2282949); settings: HepG2 Attagene cis-factorial M32 reporter, mRNA; actives raise or lower the signal;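 also: background control marker of the multiplexed CIS panel rather than a real target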
Outline: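 Transient MRTU transfection of HepG2; 24 h compound treatment; TriZol RNA, oligo(dT) RT, reporter PCR, 6-FAM primer extension, HpaI cut, CE. Gain/loss of signal vs DMSO.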

[2] = ATG_M_06_CIS: Attagene CIS-FACTORIAL HepG2 Assay for M06 Transcription Factor (Internal Marker) (AID 2282950); settings: HepG2 Attagene CIS-FACTORIAL M06 internal marker reporter; actives raise or lower the signal
Outline: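 Measured 24 h post-dosing in transiently transfected HepG2 cells, this internal-marker endpoint reports reporter mRNA via RT-PCR with fluorescent primer extension and capillary electrophoresis. DMSO served as negative control and baseline for bidirectional fitting.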

[3] = molecular target: Hypoxia-inducible factor 1-alpha (Homo sapiens) (UniProt Q16665); assay: ATG_HIF1a_CIS: Attagene CIS-FACTORIAL HepG2 Assay for human Hypoxia Inducible Factor 1 (HIF1A) (AID 2282951); settings: HepG2 Attagene cis-factorial HIF1a reporter transcription; actives raise or lower the signal
Outline: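 Measures endogenous transcription-factor activity through cis-regulated reporter mRNA in HepG2. Cells dosed 24 h; transcripts quantified by RT-PCR with 6-FAM-labelled products separated by capillary electrophoresis; DMSO serves as negative control.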

[4] = molecular target: Hepatocyte nuclear factor 6 (Homo sapiens) (UniProt Q9UBC0); assay: ATG_HNF6_CIS: Attagene CIS-FACTORIAL HepG2 Assay for human Hepatocyte Nuclear Factor 6 (HNF6) (AID 2282952); settings: HepG2 Attagene cis-factorial HNF6 reporter transcription; actives raise or lower the signal
Outline: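 First, HepG2 cells were transfected with the multiplexed cis reporter library and dosed with chemical for 24 h. Next, RNA was reverse-transcribed, PCR-amplified and fluorescently labelled. Finally, HpaI-digested fragments were read by capillary electrophoresis.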

[5] = molecular target: Heat shock factor protein 1 (Homo sapiens) (UniProt Q00613); assay: ATG_HSE_CIS: Attagene CIS-FACTORIAL HepG2 Assay for human Heat Shock Transcription Factor 1 (HSE) (AID 2282953); settings: HepG2 HSE cis-reporter, Attagene RNA transcription; actives raise or lower the signal
Outline: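 Reporter mRNA induction in HepG2 is measured 24 h after dosing, using transiently transfected multiplexed cis-regulated reporter units. Signal comes from capillary electrophoresis of labelled RT-PCR products, with DMSO as negative control.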

[6] = ATG_MRE_CIS: Attagene CIS-FACTORIAL HepG2 Assay for human Metal Responsive Element (MRE) (AID 2282954); settings: HepG2 MRE cis-reporter transcription, Attagene multiplex; actives raise or lower the signal
Outline: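 Multiplexed cis-reporter assay in human HepG2 liver cells, 24 h incubation with test chemical. Reporter transcripts measured by RT-PCR and capillary electrophoresis; values from bidirectional curve fitting versus DMSO.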

[7] = ATG_PBREM_CIS: Attagene CIS-FACTORIAL HepG2 Assay for human Phenobarbital-responsive Enhancer Module (PBREM) (AID 2282955); settings: HepG2 PBREM cis-reporter, Attagene multiplexed transcription; actives raise or lower the signal
Outline: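 Fluorescence of labelled reporter cDNA fragments, resolved by capillary electrophoresis, gives mRNA induction in transfected HepG2 cells treated for 24 h; DMSO serves as negative control and baseline.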

[8] = molecular target: Paired box protein Pax-6 (Homo sapiens) (UniProt P26367); assay: ATG_Pax6_CIS: Attagene CIS-FACTORIAL HepG2 Assay for human Paired Box 6 (PAX6) (AID 2282956); settings: HepG2 CIS-FACTORIAL PAX6 reporter transcription, RNA readout; actives raise or lower the signal
Outline: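 Readout: reporter transcript fluorescence after RT-PCR and capillary electrophoresis. Cells: HepG2, transiently transfected with cis-regulated MRTUs. Exposure 24 h. Gain or loss of signal fitted bidirectionally relative to DMSO.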

[9] = ATG_PXRE_CIS: Attagene CIS-FACTORIAL HepG2 Assay for human Pregnane X Receptor Element (PXRE) (AID 2282957); settings: HepG2 Attagene CIS-FACTORIAL PXRE reporter, mRNA; actives raise or lower the signal
Outline: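 After a 24 h chemical incubation, total RNA from transfected HepG2 cells was reverse-transcribed and reporter cDNA amplified, FAM-labeled, HpaI-digested and sized by capillary electrophoresis. DMSO served as baseline for bidirectional curve fitting.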

[10] = ATG_PPRE_CIS: Attagene CIS-FACTORIAL HepG2 Assay for human Peroxisome Proliferator-activated Response Element (PPRE) (AID 2282958); settings: HepG2 PPRE cis-element reporter, Attagene transcription factor profiling; actives raise or lower the signal
Outline: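 Cells are first transfected transiently with the multiplexed reporter library, then dosed for 24 h. Total RNA is reverse-transcribed, amplified, fluorescently end-labeled and HpaI-cut before capillary electrophoresis; activity is fitted bidirectionally against DMSO controls.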

[11] = ATG_RORE_CIS: Attagene CIS-FACTORIAL HepG2 Assay for human RAR-related Orphan Receptor Element (RORE) (AID 2282959); settings: HepG2 Attagene cis-factorial RORE reporter, mRNA; actives raise or lower the signal
Outline: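 Cells were HepG2 carrying transfected cis-regulated reporter constructs, dosed for 24 hours. Total RNA was reverse-transcribed and reporter cDNA amplified, fluorescently labeled and sized by capillary electrophoresis. Activity was fitted bidirectionally relative to DMSO.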

[12] = ATG_Sox_CIS: Attagene CIS-FACTORIAL HepG2 Assay for human SRY-box transcription factor (SOX) (AID 2282960); settings: HepG2 Attagene cis-factorial SOX reporter, mRNA; actives raise or lower the signal
Outline: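 Transient MRTU transfection of HepG2; 24 h compound incubation; TriZol RNA, oligo(dT) RT, PCR, 6-FAM primer extension, HpaI cut, CE. Bidirectional fit, DMSO = baseline.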

[13] = molecular target: Transcription factor Sp1 (Homo sapiens) (UniProt P08047); assay: ATG_Sp1_CIS: Attagene CIS-FACTORIAL HepG2 Assay for human Specificity Protein 1 (Sp1) (AID 2282961); settings: HepG2 Sp1 cis-reporter transcription, actives raise or lower the signal
Outline: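 Endogenous Sp1 activity was gauged in human liver HepG2 cells bearing transfected reporter units under a cis-regulating promoter. After 24 h dosing, reporter mRNA was quantified by RT-PCR with capillary electrophoresis, and activity fitted bidirectionally versus DMSO.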

[14] = ATG_SREBP_CIS: Attagene CIS-FACTORIAL HepG2 Assay for human Sterol Regulatory Element Binding (SREBP) (AID 2282962); settings: HepG2 Attagene cis-factorial SREBP reporter, mRNA; actives raise or lower the signal
Outline: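 Readout: fluorescent reporter-transcript peaks resolved by capillary electrophoresis after RT-PCR. Cells were human HepG2 carrying transfected cis-promoter reporter constructs, dosed for 24 h. Gain or loss of signal was fitted against DMSO controls.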

[15] = molecular target: Signal transducer and activator of transcription 3 (Homo sapiens) (UniProt P40763); assay: ATG_STAT3_CIS: Attagene CIS-FACTORIAL HepG2 Assay for human Signal Transducer and Activator of Transcription 3 (STAT3) (AID 2282963); settings: HepG2, Attagene cis-factorial STAT3 reporter transcription; actives raise or lower the signal
Outline: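 Cis-factorial format: endogenous transcription factors in HepG2 drive transfected reporter units. After 24 h treatment, reporter RNA was reverse-transcribed, amplified, FAM-labelled and HpaI-digested before CE analysis; activity scored in both directions against DMSO.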

[16] = ATG_TA_CIS: Attagene CIS-FACTORIAL HepG2 Assay for human TA Basal Promoter (AID 2282964); settings: HepG2 Attagene CIS-factorial TA basal promoter reporter; actives raise or lower the signal
Outline: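 Cis-factorial format in HepG2: reporters report endogenous factors, not chimeric Gal4 fusions. After 24 h treatment, reporter transcripts were measured by RT-PCR-capillary electrophoresis fluorescence, analysed bidirectionally versus DMSO.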

[17] = ATG_TAL_CIS: Attagene CIS-FACTORIAL HepG2 Assay for human TAL Basal Promoter (AID 2282966); settings: HepG2 Attagene cis-factorial TAL promoter reporter; actives raise or lower the signal;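 also: background control endpoint measuring basal TAL promoter reporter mRNA not a specific factor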
Outline: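 Basal-promoter background-control endpoint from a multiplexed HepG2 reporter panel. Cells were exposed 24 h, then reporter mRNA was read by RT-PCR/CE fluorescence and fitted in both directions relative to DMSO.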

[18] = ATG_TGFb_CIS: Attagene CIS-FACTORIAL HepG2 Assay for human Transforming Growth Factor (TGF) (AID 2282967); settings: HepG2 Attagene CIS TGFb reporter, mRNA transcription; actives raise or lower the signal
Outline: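 Multiplexed cis-reporter HepG2 system, 24 h treatment; mRNA induction read by fluorescence after RT-PCR and CE; DMSO negative control, bidirectional curve fitting.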

[19] = ATG_TCF_b_cat_CIS: Attagene CIS-FACTORIAL HepG2 Assay for human T-Cell-Factor with beta-catenin (TCF/b-cat) (AID 2282965); settings: HepG2 TCF/beta-catenin cis-reporter transcription, actives raise or lower the signal
Outline: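 Endogenous TCF/LEF activity read as reporter transcript level via RT-PCR and capillary electrophoresis fluorescence in transfected HepG2, 24 h exposure; gain or loss of signal fitted against DMSO controls.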

[20] = ATG_VDRE_CIS: Attagene CIS-FACTORIAL HepG2 Assay for human Vitamin D Receptor Element (VDRE) (AID 2282968); settings: HepG2 VDRE cis-reporter transcription, actives raise or lower the signal
Outline: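 Measures endogenous factor activity through cis-element-driven reporter transcripts in transiently transfected HepG2. Cells are treated 24 h; reporter mRNA is quantified by RT-PCR and capillary electrophoresis; fitting is bidirectional.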

Measured: AC50

Chain of Transcription factor Sp1 (Homo sapiens) (P08047 whole entry, looked up): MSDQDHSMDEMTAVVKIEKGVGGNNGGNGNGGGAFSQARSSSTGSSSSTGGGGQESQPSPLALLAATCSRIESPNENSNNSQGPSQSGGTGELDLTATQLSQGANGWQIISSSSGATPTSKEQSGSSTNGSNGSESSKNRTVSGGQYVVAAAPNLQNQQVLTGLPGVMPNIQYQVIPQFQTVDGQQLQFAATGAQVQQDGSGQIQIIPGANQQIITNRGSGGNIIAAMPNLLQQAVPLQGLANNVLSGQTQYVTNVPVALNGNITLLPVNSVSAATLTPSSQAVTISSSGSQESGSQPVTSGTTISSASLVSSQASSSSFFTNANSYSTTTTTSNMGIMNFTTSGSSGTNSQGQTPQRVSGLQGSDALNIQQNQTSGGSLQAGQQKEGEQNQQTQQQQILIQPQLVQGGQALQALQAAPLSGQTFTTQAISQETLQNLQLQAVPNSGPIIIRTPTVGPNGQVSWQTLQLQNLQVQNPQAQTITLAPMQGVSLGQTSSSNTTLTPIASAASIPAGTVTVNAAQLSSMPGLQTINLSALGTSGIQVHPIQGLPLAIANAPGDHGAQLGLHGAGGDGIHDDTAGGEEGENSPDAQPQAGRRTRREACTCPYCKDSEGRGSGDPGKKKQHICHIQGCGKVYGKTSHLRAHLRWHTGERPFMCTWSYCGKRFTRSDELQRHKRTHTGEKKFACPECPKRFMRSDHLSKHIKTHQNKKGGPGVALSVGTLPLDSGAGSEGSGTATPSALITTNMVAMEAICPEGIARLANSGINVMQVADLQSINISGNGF
Chain of Hypoxia-inducible factor 1-alpha (Homo sapiens) (Q16665 whole entry, looked up): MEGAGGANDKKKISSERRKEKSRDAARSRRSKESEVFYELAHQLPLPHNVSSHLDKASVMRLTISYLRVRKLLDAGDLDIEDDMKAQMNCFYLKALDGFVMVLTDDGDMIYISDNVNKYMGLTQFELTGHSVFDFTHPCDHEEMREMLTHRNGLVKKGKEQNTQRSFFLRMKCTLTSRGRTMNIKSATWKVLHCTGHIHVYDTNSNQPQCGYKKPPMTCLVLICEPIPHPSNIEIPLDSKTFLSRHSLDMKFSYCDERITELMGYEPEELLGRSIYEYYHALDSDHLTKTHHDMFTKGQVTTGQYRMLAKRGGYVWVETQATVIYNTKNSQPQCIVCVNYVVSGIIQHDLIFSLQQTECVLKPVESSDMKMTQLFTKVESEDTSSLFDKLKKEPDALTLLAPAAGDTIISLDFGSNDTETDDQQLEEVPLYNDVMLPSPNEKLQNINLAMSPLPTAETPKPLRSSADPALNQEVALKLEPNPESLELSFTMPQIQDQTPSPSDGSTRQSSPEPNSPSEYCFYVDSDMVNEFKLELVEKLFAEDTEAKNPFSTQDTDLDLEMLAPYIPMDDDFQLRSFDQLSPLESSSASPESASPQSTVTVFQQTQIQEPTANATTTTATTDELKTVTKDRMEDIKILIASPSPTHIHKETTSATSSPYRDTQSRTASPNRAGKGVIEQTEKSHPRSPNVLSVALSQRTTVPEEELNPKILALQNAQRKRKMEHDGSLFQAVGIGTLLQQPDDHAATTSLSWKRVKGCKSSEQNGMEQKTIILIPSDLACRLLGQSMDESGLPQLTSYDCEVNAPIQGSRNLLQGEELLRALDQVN
Chain of Hepatocyte nuclear factor 6 (Homo sapiens) (Q9UBC0 whole entry, looked up, the tested form may be a part): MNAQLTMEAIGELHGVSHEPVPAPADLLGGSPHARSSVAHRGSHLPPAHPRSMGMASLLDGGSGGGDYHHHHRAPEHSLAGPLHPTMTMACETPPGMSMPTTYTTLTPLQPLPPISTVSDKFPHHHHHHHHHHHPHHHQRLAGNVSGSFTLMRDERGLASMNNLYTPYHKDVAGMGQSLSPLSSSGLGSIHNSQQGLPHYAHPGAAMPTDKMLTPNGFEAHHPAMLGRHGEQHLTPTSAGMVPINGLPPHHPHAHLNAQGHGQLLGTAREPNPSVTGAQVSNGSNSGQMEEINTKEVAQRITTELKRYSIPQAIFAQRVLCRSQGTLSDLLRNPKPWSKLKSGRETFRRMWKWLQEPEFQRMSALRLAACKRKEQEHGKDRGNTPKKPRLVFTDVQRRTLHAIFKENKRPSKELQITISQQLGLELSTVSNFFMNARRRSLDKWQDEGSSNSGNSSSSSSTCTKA
Chain of Heat shock factor protein 1 (Homo sapiens) (Q00613 whole entry, looked up): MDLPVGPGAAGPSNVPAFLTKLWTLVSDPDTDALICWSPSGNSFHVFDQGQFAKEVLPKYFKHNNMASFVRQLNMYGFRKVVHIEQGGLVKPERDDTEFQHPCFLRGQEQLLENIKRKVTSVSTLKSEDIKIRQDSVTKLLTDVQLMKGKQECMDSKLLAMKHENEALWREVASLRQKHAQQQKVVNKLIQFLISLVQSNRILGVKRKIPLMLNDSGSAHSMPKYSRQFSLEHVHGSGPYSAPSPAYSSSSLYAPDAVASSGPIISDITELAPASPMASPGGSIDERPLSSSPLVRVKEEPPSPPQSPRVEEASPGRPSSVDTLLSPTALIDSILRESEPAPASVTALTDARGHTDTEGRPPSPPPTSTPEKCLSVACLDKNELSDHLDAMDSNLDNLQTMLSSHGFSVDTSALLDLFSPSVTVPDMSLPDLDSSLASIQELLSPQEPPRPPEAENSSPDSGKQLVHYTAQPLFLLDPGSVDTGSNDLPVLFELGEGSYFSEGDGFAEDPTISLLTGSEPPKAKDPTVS
Chain of Signal transducer and activator of transcription 3 (Homo sapiens) (P40763 whole entry, looked up): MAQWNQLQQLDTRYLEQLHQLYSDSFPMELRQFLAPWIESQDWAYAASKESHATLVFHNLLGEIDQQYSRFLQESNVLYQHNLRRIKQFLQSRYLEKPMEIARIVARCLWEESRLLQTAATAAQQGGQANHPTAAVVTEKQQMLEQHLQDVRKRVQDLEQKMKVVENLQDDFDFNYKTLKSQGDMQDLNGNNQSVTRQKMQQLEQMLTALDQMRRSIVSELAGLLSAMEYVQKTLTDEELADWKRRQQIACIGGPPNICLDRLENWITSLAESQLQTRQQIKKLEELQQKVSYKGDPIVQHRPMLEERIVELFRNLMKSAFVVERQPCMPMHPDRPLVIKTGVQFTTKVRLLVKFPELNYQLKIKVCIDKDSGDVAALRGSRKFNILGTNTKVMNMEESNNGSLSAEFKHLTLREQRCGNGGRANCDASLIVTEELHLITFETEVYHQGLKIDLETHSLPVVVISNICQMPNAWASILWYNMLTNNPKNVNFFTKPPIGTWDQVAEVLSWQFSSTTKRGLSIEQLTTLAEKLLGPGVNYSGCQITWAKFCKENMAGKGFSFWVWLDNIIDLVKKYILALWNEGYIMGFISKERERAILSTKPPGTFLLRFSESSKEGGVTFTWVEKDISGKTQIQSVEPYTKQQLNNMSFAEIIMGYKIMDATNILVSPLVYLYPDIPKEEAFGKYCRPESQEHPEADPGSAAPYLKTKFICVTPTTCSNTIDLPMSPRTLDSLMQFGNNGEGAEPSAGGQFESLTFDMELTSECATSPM
Chain of Paired box protein Pax-6 (Homo sapiens) (P26367 whole entry, looked up): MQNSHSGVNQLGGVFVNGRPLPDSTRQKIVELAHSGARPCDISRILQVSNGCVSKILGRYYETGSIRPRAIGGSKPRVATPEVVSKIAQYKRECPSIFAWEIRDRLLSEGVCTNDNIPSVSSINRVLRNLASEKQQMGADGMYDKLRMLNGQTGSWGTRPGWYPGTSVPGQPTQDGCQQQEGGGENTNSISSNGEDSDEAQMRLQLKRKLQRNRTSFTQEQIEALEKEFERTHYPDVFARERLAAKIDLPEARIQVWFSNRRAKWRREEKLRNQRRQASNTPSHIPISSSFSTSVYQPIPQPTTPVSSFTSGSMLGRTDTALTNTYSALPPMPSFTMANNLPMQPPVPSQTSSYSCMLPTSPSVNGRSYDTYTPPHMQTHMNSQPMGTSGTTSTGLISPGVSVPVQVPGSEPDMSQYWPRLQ

Oc1c(Br)cc(Br)cc1Br
active: [6] 78.7 µM | [7] 20.9 µM | [9] 5.82 µM | [10] 51.2 µM | [11] 40.6 µM | [13] 25.9 µM | [16] 65.7 µM | [18] 156 µM
not listed: [19] | [20]
inactive: all other assays above

O=[N+]([O-])c1cccc2ccccc12
not listed: [9] | [17] | [18] | [20]
inactive: all other assays above

CN(C1CCCCC1)C1CCCCC1
active: [9] 31.7 µM
not listed: [17]
inactive: all other assays above

CNC(=O)CSP(=O)(OC)OC
not listed: [11] | [20]
inactive: all other assays above

O=S1OC[C@@H]2[C@H](CO1)[C@]1(Cl)C(Cl)=C(Cl)[C@@]2(Cl)C1(Cl)Cl (stereo partly drawn)
active: [6] 66.4 µM | [7] 26.4 µM | [9] 2.34 µM | [20] 6.07 µM
not listed: [10]
inactive: all other assays above

CC(F)(F)CC(F)(F)F
not listed: [17]
inactive: all other assays above

COCCl
not listed: [17]
inactive: all other assays above
